Laboratory results: the supplement of paper PMC11417369
Whole data set: some 25,000 sequences, median “ln(normalized median fluorescence intensity)” near 6.7, cut for the highest 2% near 10. For the sample, the highest values were picked, then their nearest neighbours and some sequences at random.

Tested on: PfHDP1 homeodomain (GST-tagged)
Test: gcPBM binding intensity (ln(normalized median fluorescence intensity)); higher = stronger DNA binding
Summary of the method: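 Binding intensity is defined as the maximum Masliner-normalised natural-log median intensity across replicate spots for either probe orientation. It was measured on an Agilent 4 × 180k array of primer-extended double-stranded 36-bp intergenic genomic probes and negative controls, to which GST-tagged P. falciparum DNA-binding domains made in E. coli were applied for 1 h in 1× PBS with 1% milk, 0.2 mg/ml BSA, 0.5% salmon testes DNA and 0.03% Triton X-100. Detection was by Alexa488 anti-GST antibody and scanning at 488 nm.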

Sequence | gcPBM binding intensity (ln)
TATATTAAAAAAAAATGTACACATATATATATATAT [XGTACX_site4524] | 9.21
TATCCTTATATTTGCACACACACACTAGAAAATGAA [CACACA_site4714] | 10.7
TTAACATCAAAATATGCACACAAACAATTAGCGGTA [CACACA_site8801] | 9.76
AATATTGCACCATTTTGTACATAATATATTCAAATA [XGTACX_site475] | 10.3
CACACGCACAGACACACACACACACGGATATAAATA [CACACA_site6301] | 7.76
AACATATAAAAATGTGCACACACACCCATATATATA [CACACA_site1525] | 10.7
TATTTCAAATGTTATGTGCACATATTAATCCTACTT [GTGCAC_site9738] | 10.7
CTTTTAAATTATTTTTGTACATAATTATATATATAT [XGTACX_site4128] | 8.27
TAAGAATAATGACATAGTACAATTTAATAGATCTAA [XGTACX_site3670] | 6.01
ATAATATTTAGGTGTGCACACAAACATACATATATA [CACACA_site9120] | 10.9
TATATATATATAATTGCACACATCAAGTTTGATGTT [CACACA_site1288] | 9.99
ATATATATATATGCATGTACATATATTTGTTATATC [XGTACX_site3197] | 9.16
GAGAAATGGAGACACACACACATATTATATATATAT [CACACA_site1532] | 8.68
TTTTTTTTTATGTGCACACAAAAGATGCTTATATTT [CACACA_site2348] | 11.2
AGCACATAAATAATTAAACACACATTGTTCTAGACA [CACACA_site8746] | 6.3
TGTGTTCATCTATGCACACGCATATATATTATTGTT [CACACA_site5985] | 9.64
AATATTTTAATGCACACACACAAAAAAAAAAAAAAA [CACACA_site7374] | 10.7
GATAAATGTATATATGCATGCACATATATTTATACA [TGCATGCA_site748] | 8.96
CCCACATAAAAAAATAAACACACATATGTATATATA [CACACA_site9040] | 7.07
ACTATATTTCATAACAGTACATATTCCTGAAACATC [XGTACX_site4924] | 6.43
ACATCATAAAATTTATGTACACATTTTTAATTATAC [XGTACX_site7759] | 6.51
ATTTAGAAAAATAAAACACACATATATCTGTAAATA [CACACA_site6119] | 6.53
TATATCAAAATACATACACACATTTGTATTTACATT [CACACA_site5485] | 6.58

Sequence | gcPBM binding intensity (ln)
TATAAAATAAATTGTGCACACATATTTATAAATATG [CACACA_site2330] | 10.5
ATCATATTTTTATGTGTGCACTTTTTTTTTTTTTTT [GTGCAC_site9555] | 8.73
TTTGTTATTTTTTATTGTACTTTTTTTCTTTCATAA [XGTACX_site4302] | 7.03
TTGAACTCTCTTACGCGTACGTGTTATTATGAAAAT [XGTACX_site6265] | 6.73
AAAATATAAATTCATGTGCACATATATATTTTGTTA [GTGCAC_site9782] | 10.7
TCTTGTTCGCCCTATTGTACAAACATATATTGTGAT [XGTACX_site2884] | 7.27
TACTTTTTAGGAAAGTGTACAAGCATATAAGGAATA [XGTACX_site2834] | 6.83
AATTAAAAAGTTTTTAATGTTTTTAATTTTTTCCAC [XGTACX_negctrl_site423] | 5.99
TTTTTTTCTTCTTTTCTCTTAAAAATATTGAATATT [CACACA_negctrl_site1762] | 6.28
TACCCATGCATTTTTGCACACACATATATATATAAA [CACACA_site1429] | 10.7
TATTTTTATATTTTTGCACACATTCTTTACTCTTCA [CACACA_site2211] | 10.6
ATGTGTATATATTATTGTACATATATATATATATAT [XGTACX_site4627] | 9.24
TTTATGAAATGTTGCACACAAAAAACAACATGTTTT [CACACA_site1440] | 9.63
ACATTGCACCCGTGCACACATAGAAAAATAATTCTT [CACACA_site409] | 10.3
AATTGTTAATGGTACGAACACACATATAAAGATGCA [CACACA_site2043] | 6.76
ACTACGTGTCAAAAATATTAATTACAAATGAATAAA [GTGCAC_negctrl_site248] | 6.08
TTTTTATTGCAATACTTATATTTTTTTATGATTAAA [TGCATGCA_negctrl_site147] | 10.1
ATTAAAAATTCAATTGCACACGCACATATTTTAATA [CACACA_site8618] | 9.92
AAAAGGAGAAATATTGCACACGTGCAAAATGGTATG [CACACA_site4300] | 11
TTCTTGTTCCTGAAAGTGCATATAACAAAAATAACA [GTGCAC_site9635] | 8.06
ATATGGATTATACATACATGCATACATACATACATA [TGCATGCA_site475] | 6.58
CAAGCTATGTATTCTACACACACATACACCCATATA [CACACA_site9133] | 7.22
AAAAGATATATTATATGTACTAATTATATGATAAAT [XGTACX_site4192] | 6.32

Sequence | gcPBM binding intensity (ln)
GTACACCTATAATATACACACAACAAATATGCACAT [CACACA_site6603] | 10.2
AACTCATAGGAGTGTGCACACAAAAAATTAAAAAAA [CACACA_site8996] | 11
AAGAAAAGCATAGATGCACACATATATATATATATA [CACACA_site8675] | 9.35
TTTTTTTTTAAAGAAAATAAAAATATGTACTTGACA [CACACA_negctrl_site1113] | 6.05
AAGATTAAAAATTGCACACAAAAATATATTTTCTAT [CACACA_site1305] | 9.78
ATAAATAATTATATATGTACACATTATGAATGGATA [XGTACX_site8336] | 6.74
ATAATATTATGTGTGAATATATCTTTAAAAAGGATA [GTGCAC_negctrl_site15] | 6.33
AACAACTATTAATTTACACACATGTATATATTTTAC [CACACA_site3116] | 6.82
TATGTATGTTAGTGTGCACACATAAATATTATATAT [CACACA_site9121] | 11.1
TGTATATAATCGAGTGCACACACAAAAAAAAAGTGA [CACACA_site8417] | 10.1
TATATATATATATTCACACATAAATATATGCACCCA [CACACA_site4263] | 11
TATAATAATAATTATACATGCATGAATATTTATATG [TGCATGCA_site811] | 6.46
TTATGTTGTAAATGCACACATACATAAACTCAGTTT [CACACA_site5639] | 10.5
AATATATATTTATAAACACACACCAAAATTTGTGCT [CACACA_site3091] | 6.82
AAAAAAAAAAAAGGCACACAAACATATGTAGACATA [CACACA_site2284] | 6.61
TATATATATATATATACATGCATATTTTTTATTTTT [TGCATGCA_site464] | 9.46
TATTTTTGTATATATTTATTCTTATTTTACAGGAAA [TGCATGCA_negctrl_site472] | 6.22
AAAATATAATATATTGCACACAAAAAGTGAATTATT [CACACA_site8489] | 10.6
TATATAAAAAATAGGTGGTCAACTTAAATATTTTAT [XGTACX_site4495] | 6.46
GGAGGTTGTTATAAAAGTACAAAAAGTTGCAATTTT [XGTACX_site7351] | 10.7
TAATGAAGCTTATGCACACGTTCATTATTTATATTA [CACACA_site3219] | 10.4
CATATATGTTATATTTAACACACATATAAGGTACAT [CACACA_site8105] | 6.51
AAAAAATTATACCTTTGTACATAAATAAAATATTAT [XGTACX_site418] | 6.23

Sequence | gcPBM binding intensity (ln)
CTTATGTGCATACCTACACACTTACATATATATATA [CACACA_site8973] | 9.47
TATAAAAAAAAAAAAAGTACTAACTTAAAACAATTT [XGTACX_site7969] | 5.92
CCATAATATTATAGACGTACGAATATATATAAAAGA [XGTACX_site7295] | 7.24
AATGCTATCATTAATGCACACATTTAAAATTAATAT [CACACA_site3548] | 10
TATAAAATAATTAAATGTACATAATATATAAAATAT [XGTACX_site6777] | 6.69
AGTAGGCATATTGGTTGTACAAAAAAATTATGCACC [XGTACX_site8925] | 10.6
ATTATTTATTATTTCTGTACGTATAAAAATAACATT [XGTACX_site1671] | 6.67
TTTTGAATATTTGGTCGTACGTAAAAATAGATAATT [XGTACX_site5755] | 6.75
TTTTTATTTTCATATGTGCACTTATATATATATATA | 10.2
TTTATTTATATAATTACACACATATATACACAAATG [CACACA_site8903] | 6.83
TTTCTTTTTAAATATATACACACCGTGGGTACATAT [CACACA_site9102] | 6.81
AAAATTAAAATATATACACACATATATATATTAAAT [CACACA_site4419] | 6.25
TTTAATTTTCGGTGTGCACACAACTATGAGTTTTTA [CACACA_site3034] | 11.2
TATGTATTTTTATGCACACATGCGTGGCTTATATAA [CACACA_site387] | 10.5
AAAAATAAAAAAATAAAAAATAAAAAAATAAAAAAT [CACACA_negctrl_site1425] | 6.64
TTATAATATATATACAGTACATATATAAAATAATAT [XGTACX_site5917] | 6.5
TATATATATATATATGTGCACTGGACATATTTTTAT [GTGCAC_site9721] | 9.84
TTTATATTCTTAAGTGTGCACTATATATATATATAT [GTGCAC_site9719] | 10.5
CTATAATATTAGTGCACACACAAAAATGTACTAAAC [CACACA_site6442] | 10.6
GCATATGTTTATTGCACACACCAAAAAGAAAACATA [CACACA_site4384] | 10.5
AATATATCTTATTTAACACACACAAAGAAAATAGAA [CACACA_site9242] | 7.34
TAAAATAATTTATGCATACACACATATATATATATA [CACACA_site4021] | 9.28
